# The full list was thinned out, with hits kept by preference.
# SARS PLP yeast: inhibitors of SARS-CoV papain-like protease in yeast | 330,000 tested, 0.19% active | AID 485353 | S. cerevisiae expressing SARS-CoV PLpro, growth rescue | Potency, µM (series often up to 32.9 µM), most hits filed as activators; calls by dose curve; also: nearly all actives have a fitted effect of over 55% in size
# Cycloheximide cs: counter-screen for Shiga toxin inhibitors: cycloheximide protein synthesis inhibition; max response, %; 300,000 tested, 12% active; cell reporter, cycloheximide protein synthesis inhibition counterscreen; in the data active = max response mostly above about 13%, no sharp cut-off; inactive = mostly below about 14%; also: read at 38.3 µM for the half of the compounds with a filed dose
# AmpC no deterg: inhibitors of E. coli AmpC beta-lactamase without detergent. AmpC nitrocefin hydrolysis, absorbance 480 nm, 0.0001% Triton. Potency, µM (series often up to 57.1 µM), actives largely listed as inhibitors. 330,000 tested, 0.52% active. AID 485341; also: nearly all actives have a fitted effect of over 20% in size
# Target sequence (P00811 whole entry, looked up): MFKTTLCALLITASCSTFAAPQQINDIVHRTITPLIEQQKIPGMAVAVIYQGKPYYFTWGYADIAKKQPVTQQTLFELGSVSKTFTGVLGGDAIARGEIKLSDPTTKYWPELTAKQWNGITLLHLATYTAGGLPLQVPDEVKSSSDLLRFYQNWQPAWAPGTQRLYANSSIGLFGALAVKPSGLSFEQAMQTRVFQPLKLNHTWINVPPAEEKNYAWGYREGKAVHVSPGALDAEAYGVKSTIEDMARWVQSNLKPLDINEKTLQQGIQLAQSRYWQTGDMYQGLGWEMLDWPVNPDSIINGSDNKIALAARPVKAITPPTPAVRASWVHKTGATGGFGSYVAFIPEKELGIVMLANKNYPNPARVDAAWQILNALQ
#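 20 mM phosphate pH 7.0 + 0.01% (detergent screen) or 0.0001% Triton X-100; 5.3 nM AmpC reagent; cpd preinc 15 min RT; nitrocefin (800 uM stock) to start; A480 q20 s × 4 min; Activity was normalised to no-enzyme and no-compound control wells.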
# AmpC detergent: blocks E. coli AmpC beta-lactamase in detergent assay; Potency, µM (highest dose often 114 µM), actives largely listed as inhibitors; AmpC hydrolysis of nitrocefin, absorbance 480 nm, 0.01% Triton; P00811; 370,000 tested, 0.041% active; also: nearly all actives have a fitted effect of over 25% in size
#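 20 mM phosphate pH 7.0 + 0.01% (detergent screen) or 0.0001% Triton X-100; 5.3 nM AmpC reagent; cpd preinc 15 min RT; nitrocefin (800 uM stock) to start; A480 q20 s × 4 min; Activity was normalised to no-enzyme and no-compound control wells.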
# Shiga toxin inh: Shiga toxin inhibition; Vero cells, Shiga toxin protein synthesis inhibition reporter; inhibition, % at 38.7 µM; 290,000 tested, 9.2% active; in the data active = inhibition mostly above about 28%, no sharp cut-off; inactive = mostly below about 43%
# AMA1-RON2 inh: inhibitors of Plasmodium falciparum AMA1-RON2 interaction. AlphaScreen AMA1-biotinylated RON2 peptide binding. 360,000 tested, 0.2% active. Potency, µM (series often up to 58.2 µM), usual class: inhibitors; also: nearly all actives have a fitted effect of over 45% in size
#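 AMA1 (3D7) with his tag at 25 nM final met compounds first, then biotinylated RON2 peptide at 25 nM; detection used donor plus acceptor beads, 10 µg/mL apiece, read by AlphaScreen after 30 min at room temperature.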
# Numbers stand for hits; . = inactive; ? = inconclusive; / = no result given; [ ] = remark or other dose. Unless noted, calls follow the shape of the dose curve; as a rule, active = well fitted curve in the direction sought with a large enough effect; inconclusive = small, poorly fitted or top-dose-only effect, or another doubt; inactive = no such curve, though single readings can be large; an effect the other way counts as inactive or inconclusive.
SMILES,SARS PLP yeast,Cycloheximide cs,AmpC no deterg,AmpC detergent,Shiga toxin inh,AMA1-RON2 inh
CCN1C(=O)/C(=C\c2ccco2)C(C(=O)OC)=C1C,.,.,.,.,.,.
CC(C)CC(=O)NC(=S)Nc1ccc(N2CCOCC2)cc1,.,24.2,?,.,48.0,.
COC(=O)c1ccc(CN2C(=O)NC(Cc3c[nH]c4ccccc34)C2=O)cc1 (stereo not given),.,37,.,.,118,.
O=C1CC(c2ccc(F)cc2)c2c(c3ccccc3[nH]c2=O)O1 (stereo not given),/,/,/,.,/,/
O=C(Nc1ccon1)c1cc2c(s1)CCCCCC2,.,29.8,.,.,64.1,.
Cc1c(NC(=O)c2ccco2)cccc1-c1nc2cccnc2s1,.,16,.,.,.,.
CCCc1cc(N2CCOCC2)n2nc(C)c(-c3ccccc3)c2n1,.,18.0,.,.,.,.
O=S(=O)(c1cccc(F)c1)N1CCN(Cc2ccc3c(c2)OCO3)CC1,.,.,.,?,.,.
CC(N=C1NS(=O)(=O)c2ccccc21)C(=O)NCCCc1ccccc1 (stereo not given),.,.,.,.,.,.
CCOC(=O)C1(C)C=C(Nc2cccc(OC)c2)C(=O)N1c1ccccc1 (stereo not given),.,.,.,.,.,.
CC(C)COC(=O)c1ccc(N2C(=O)c3ccccc3C2=O)cc1,.,.,.,?,.,.
O=C1/C(=C/c2ccccn2)COc2ccccc21,.,27,.,.,78,.
O=C(CSc1nc2scc(-c3ccccc3)c2c(=O)[nH]1)N1CCCCC1,.,.,.,.,.,.
O=C(CNC(=O)c1ccccc1F)OCc1nc2ccccc2s1,.,.,.,.,67,.
CC(=O)n1c2ccccc2c2nc3ccccc3nc21,.,26,.,.,/,.
Cc1ccc(/C=N/NC(=O)CNC(=O)c2cccs2)cc1,.,15,.,.,.,.
Cc1cccc2c1cnn2C(=O)Nc1cc(F)ccc1F,.,40,.,.,59,.
COc1ccccc1NS(=O)(=O)c1cccc(C(=O)N/N=C/c2ccc3c(c2)OCCO3)c1,.,28,.,.,53,.
O=C(Nc1cccc2cccnc12)c1cccc([N+](=O)[O-])c1,.,35.2,.,.,69.0,.
O=C(OCc1ccccn1)c1ccc(COc2ccccc2Cl)o1,.,30,.,.,.,.
COCCN(CC1CCCN(C2Cc3ccccc3C2)C1)C(=O)CSC (stereo not given),.,.,.,.,.,.
CC(=O)Nc1ccc(S(=O)(=O)NCCc2ccc(S(N)(=O)=O)cc2)cc1,.,.,.,.,.,.
CCn1c(-c2csc(-c3ccc(Cl)cc3)n2)n[nH]c1=S,.,.,.,.,.,.
COC(=O)c1ccc2nc(NC(=O)C3CCCCC3)sc2c1,.,24.1,.,.,.,.
COc1ccc(C2CC2C(=O)c2ccccn2)cc1 (stereo not given),.,41,.,.,.,.
SMILES,SARS PLP yeast,Cycloheximide cs,AmpC no deterg,AmpC detergent,Shiga toxin inh,AMA1-RON2 inh
O=C(Nc1ccc(-c2nc3ccccc3c(=O)o2)cc1)c1ccco1,.,.,.,.,.,.
CCOc1cc(NC(=S)Nc2ccccc2)c(OCC)cc1NC(=O)c1ccc(OC)cc1,.,21,.,.,.,.
Cc1ccc(SCC(=O)c2ccc[nH]2)cc1,.,35.2,.[11.4 µM],.,78.6,.
COc1cc(C(=O)NCCOc2cccc3cccnc23)cc(OC)c1OC,.,.,.,.,.,.
COc1cccc(NC(=O)C(C)OC(=O)CCCNC(=O)c2ccc(Cl)cc2)c1 (stereo not given),.,24.5,.,.,100.3,.
Cc1ccc(CCC(=O)Nc2ccc(C)c(C)c2)o1,.,19,.,.,.,.
CSc1ccc(/C=N/NC(=O)CN2CCN(Cc3ccc(C)cc3)CC2)cc1,.,.,.,.,.,.
O=C(NNC(=O)c1ccc2ccccc2c1O)Nc1ccc(F)cc1,.,.,.,.,.,.
Nc1cc(-c2cccc([N+](=O)[O-])c2)[nH]n1,.,16,.,.,.,.
C/C(CC(=O)Nc1cccc2c1CCCC2)=N\NC(=O)c1ccccc1N,.,31,.,.,116,.
O=C(NC1CCCCC1)C(=S)NCCc1ccccc1,.,.,.,?,.,.
Cc1c(N=Nc2c(-c3ccc([N+](=O)[O-])cc3)[nH]n(C(N)=S)c2=O)cccc1[N+](=O)[O-],.,.,.,?,.,.
COC(=O)c1ccc(NC(=O)COC(=O)CSc2nc(C)cc(C)n2)cc1,.,.,.,.,.,.
O=C1NC(c2ccc3c(c2)OCO3)Nc2ccccc21 (stereo not given),.,.,.,.,.,.
Nc1cc(-c2ccc(Br)cc2)nn1S(=O)(=O)c1ccccc1,.,.,?,.,.,.
Cc1nc2ccccc2n1CC(=O)NC1CCCCCC1,.,.,.,.,.,.
CCOC(=O)c1sc2ncnc(Nc3cccc(C(=O)O)c3)c2c1C,.,.,.,.,.,.
O=C(O)COc1ccc(/C=C2/SC(=S)N(Cc3ccccc3)C2=O)cc1,.,.,.,.,.,.
COC(=O)[C@H](C)NC(=O)NCc1ccco1,.,.,.,?,.,.
CCOC(=O)c1c(C)c(C(=O)Nc2ccc3c(c2)OCO3)c(C)n1C,.,.,.,.,41.5,.
Cc1ccc(-c2ccc(C3C(C#N)=C(N)Oc4n[nH]c(C)c43)o2)cc1 (stereo not given),.,31.9,.,.,50.0,.
CN(C(=O)CSc1nnc(-c2ccccc2F)o1)C1CCCCC1,/,/,/,.,/,/
O=C(Nc1nnc(C2CC2)s1)c1ccco1,.,29,.,.,107,.
O=c1[nH]c(O)c(N=Nc2ccc(S(=O)(=O)N3CCOCC3)cc2)c(=O)[nH]1,.,.,.,.,.,.
O=C(Cc1c[nH]c2ccccc12)OCC(=O)c1ccccc1,.,49,.,.,.,.
COc1ccc(CCn2c(SCC(=O)Nc3cc(C)on3)nc3ccccc3c2=O)cc1OC,.,.,.,.,.,.
Cc1cccc(C)c1OCc1cc(C(=O)N(Cc2nccn2C)C(C)C)no1,.,19.3,.,.,.,.
Cc1ccc(NC(=O)NC(=O)CSc2nnc(-c3ccc(Cl)cc3Cl)n2N)c(C)c1,.,64,.,.,179,.
COc1ccc(-c2cc(C(=O)Nc3ccc(C(N)=O)cc3)c3ccccc3n2)cc1OC,.,14,.,.,.,.
